The results in this text go back to the antibiotic and cytotoxicity screens of Wong et al. (2023).

In all, about 39,000 compounds went through this assay and about 3,300 (8.5%) were called active. The full list was thinned out, with actives kept by preference.

The subject of this experiment is HepG2. In words: cytotoxicity call (relative viability < 0.9). Particulars: 10 µM.
Take `Cc1ccnc(N2CCNCC2)c1`: the cytotoxicity call is “inactive”.
Turning to `COC(=O)[C@@H]1[C@@H](CO)[C@@H]2Cn3c(cccc3=O)[C@H]1N2C(=O)C1CC1`, the cytotoxicity call was “inactive”.
Under `C[C@@H]1CN([C@@H](C)CO)C(=O)c2c(c3ccccc3n2C)-c2ccccc2CO[C@H]1CN(C)C(=O)Oc1ccccc1` stands “inactive”; under `CO[C@H]1[C@@H](O)C[C@@H](O[C@H]2[C@@H](O)C[C@@H](O[C@H]3[C@@H](O)C[C@@H](O[C@H]4CC[C@@]5(C)[C@@H](CC[C@H]6[C@@H]5C[C@@H](O)[C@@]5(C)[C@H](C7=CC(=O)OC7)CC[C@@]65O)C4)O[C@@H]3C)O[C@@H]2C)O[C@@H]1C`, “active”; under `CN1C(=O)[C@]23CC4=CC=C[C@H](O)[C@H]4N2C(=O)[C@@]1(CO)SS3`, “active”.
Under `O=C(NCNC(=O)N[C@H]1C(=O)NC(=O)N1CO)N[C@H]1C(=O)NC(=O)N1CO` stands “inactive”; under `O=C(NC[C@H]1CC[C@@H]2NC[C@@H]2O1)C1CCCC1`, “inactive”; under `C[C@@H]1NC[C@@H]2CCCN2C1=O`, “inactive”.
Under `c1cnc(N[C@@H]2CO[C@@]3(CCNC3)C2)cn1` stands “inactive”; under `O=C(O)Cc1cnc[nH]1`, “inactive”; under `C[C@H](CO)N1C[C@H](C)[C@@H](CN(C)C(=O)Oc2cccc3ccccc23)OCc2cnnn2CCCC1=O`, “inactive”.
Take `CC1=NCCc2c1[nH]c1cc(O)ccc21.Cl.O.O`: the cytotoxicity call is “active”.
Under `C[C@@H]1CN([C@H](C)CO)C(=O)CCCn2nncc2CO[C@H]1CN(C)C(=O)Oc1cccc2ccccc12` stands “inactive”; under `CN1[C@H](CO)[C@H]2c3ccccc3NC[C@H]21`, “inactive”; under `O=C(O)C=CC(=O)O.c1ccc2nc(N3CCNCC3)ccc2c1`, “active”.
Under `CCC1(C2=NCCN2)Cc2ccccc2O1.Cl` (centres undefined) stands “inactive”; under `CC(C)=CCC[C@]1(C)C=Cc2c(O)c3c(c(CC=C(C)C)c2O1)O[C@]12[C@H](C[C@@H]4C[C@H]1C(C)(C)O[C@]2(C/C=C(/C)C(=O)O)[C@@H]4O)C3=O`, “inactive”; under `N#C[C@H](O[C@@H]1O[C@H](CO)[C@@H](O)[C@H](O)[C@H]1O)c1ccc(O)cc1`, “inactive”.
With `CN1CCCCC1c1ccc(-c2cccnc2)nc1.Cl` (centres undefined), the cytotoxicity call is “inactive”.
Under `CC(C)=CCCC1(C)C=Cc2c(O)c3c(c(CC=C(C)C)c2O1)OC12C(=CC4CC1C(C)(C)OC2(CC=C(C)C(=O)O)C4=O)C3=O` (centres undefined) stands “active”; under `Cc1nc(N)sc1CCN`, “inactive”; under `NC1(c2ccc(F)cc2)CCC1`, “inactive”.
Under `O=C(NC(=O)c1c(F)cccc1F)Nc1cc(Cl)c(OC(F)(F)C(F)C(F)(F)F)cc1Cl` (centres undefined) stands “active”; under `[N-]=[N+]=NCC(=O)Nc1ccon1`, “inactive”.
Under `C1COC2(CN1)CNC2` stands “inactive”.
Turning to `C[C@@H]1CN([C@H](C)CO)C(=O)CCCn2nncc2CO[C@@H]1CN(C)C(=O)Oc1ccc2ccccc2c1`, the cytotoxicity call is “inactive”.
Under `CC(C)(C)[C@]1(O)C[C@@H]2OC(=O)C[C@@]23C(=O)O[C@@H]2OC(=O)[C@H](O)[C@]213` stands “inactive”.
Under `C=CC1CN2CCC1CC2C(O)c1ccnc2ccccc12` (centres undefined) stands “inactive”.
Under `CO[C@H]1[C@H](O)[C@@H](O[C@H]2[C@@H](C)O[C@@H](O[C@H]3[C@H](C)O[C@H](O[C@H]4CC[C@@]5(C)[C@@H](CC[C@@]6(O)[C@@H]5C[C@@H](O)[C@]5(C)[C@]6(O)CC[C@@]5(O)[C@@H](C)O)C4)C[C@@H]3OC)C[C@H]2OC)O[C@@H](C)[C@H]1O` stands “inactive”; under `Br.COc1ccc2c(c1)C13CCCCC1C(C2)N(C)CC3` (centres undefined), “inactive”; under `[N-]=[N+]=NCc1ccccc1C[C@@]1(C(=O)N2CCCCC2)N=C(c2ccc(OCCCO)cc2)O[C@@H]1c1ccccc1N=[N+]=[N-]`, “inactive”.
For the molecule `COC(=O)C1=CCCN(C)C1`, the cytotoxicity call is “inactive”.
`[NH2][Pt]1([NH2])[O]C(=O)C2(CCC2)C(=O)[O]1`: the cytotoxicity call was “inactive”.
Under `Cc1[nH]c2ccc(O)cc2c1CCN` stands “inactive”; under `CCCC[C@@H](C)[C@@H](OC(=O)C[C@@H](CC(=O)O)C(=O)O)[C@H](C[C@@H](C)C[C@H](O)CCCC[C@@H](O)C[C@H](O)[C@H](C)N)OC(=O)C[C@@H](CC(=O)O)C(=O)O`, “inactive”; under `COc1ccc(C=O)cc1`, “inactive”.
Under `C[C@@H]1CN([C@H](C)CO)C(=O)CCCn2cc(nn2)CO[C@@H]1CN(C)C(=O)Oc1ccc2ccccc2c1` stands “inactive”; under `O=C1[O][SbH]23[O]C(=O)C([O]2)C2[O][SbH]4([O]C(=O)C([O]4)C1[O]3)[O]C2=O`, “active”; under `CCN1C[C@H]2C[C@H](C(=O)NCC3CC3)[C@@H](C1)O2`, “inactive”.
Under `CCCCCCCCCC(=O)O[C@@H]1[C@@H](C)[C@@]2(O)[C@@H](C=C(CO)C[C@]3(O)C(=O)C(C)=C[C@@H]23)[C@@H]2C(C)(C)[C@]12OC(=O)CCCCCCCCC` stands “inactive”; under `Cc1ccc(OC(=O)N(C)C[C@@H]2OCc3ccccc3-c3c(n(C)c4ccccc34)C(=O)N([C@H](C)CO)C[C@@H]2C)cc1`, “inactive”; under `C=C(C)[C@@H]1[C@H]2OC(=O)[C@@H]1[C@]1(O)C[C@H]3O[C@]34C(=O)O[C@H]2[C@]14C`, “inactive”.
With `COCCC(=O)N1C[C@H]2CCN[C@H]2C1`, the cytotoxicity call was “inactive”.
Take `CCCCCCCCCCCCCCCC[n+]1ccccc1`: the cytotoxicity call is “active”.
Under `CCN1C[C@]2(COC)CC[C@@H](OC)[C@@]34[C@@H]2[C@@H](OC)[C@@H]([C@@H]13)[C@]1(OC(C)=O)C[C@@H](OC)[C@@]2(O)C[C@H]4[C@@H]1[C@H]2OC(=O)c1ccc(OC)cc1` stands “inactive”.
Under `Cl.NNCc1ccccc1` stands “inactive”; under `CN(C)[C@@H]1C(=O)[C@H](C(N)=O)C(=O)[C@@]2(O)C(=O)[C@@H]3C(=O)c4c(O)cccc4[C@@](C)(O)[C@H]3C[C@@H]12`, “inactive”; under `COc1cc2c3cc1Oc1c(OC)c(OC)cc4c1C(Cc1cccc(c1)Oc1ccc(c(O)c1)CC3N(C)CC2)N(C)CC4.Cl.Cl` (centres undefined), “active”.
Under `NC1=NC(=O)N2C[C@@H]12` stands “inactive”; under `OCc1ccc2c(c1)OCO2`, “inactive”.
`Cc1ccc(OC(=O)N(C)C[C@H]2OCc3ccccc3-c3c(n(C)c4ccccc34)C(=O)N([C@@H](C)CO)C[C@@H]2C)cc1`: the cytotoxicity call is “active”.
On to `O=c1[nH]oc2c1CCNC2`, for which the cytotoxicity call was “inactive”.
Consider `Nc1ccc(Cl)cc1Cl`, for which the cytotoxicity call is “inactive”.
As for `NC(N)=NOCC[C@H](N)C(=O)O`, the cytotoxicity call was “inactive”.
Under `NCc1cccnc1` stands “inactive”; under `C[C@@H](N)Cc1c[nH]c2ccc(OCc3cccs3)cc12`, “inactive”.
Under `N[C@@H](Cc1ccccc1)c1ccc2c(c1)OCCO2` stands “inactive”; under `CCC(C)C1OC2(C=CC1C)CC1CC(CC=C(C)C(OC3CC(OC)C(OC4CC(OC)C(O)C(C)O4)C(C)O3)C(C)C=CC=C3COC4C(O)C(C)=CC(C(=O)O1)C34O)O2` (centres undefined) [ABAMECTIN (avermectin B1a shown) ], “active”.
Under `CN1CC2(CNC2)OCCS1(=O)=O` stands “inactive”; under `O=[N+]([O-])c1cc([As](=O)(O)O)ccc1O`, “inactive”.
In the case of `CN1CCN(c2ccccc2CN)CC1`, the cytotoxicity call is “inactive”.
Under `CC(=O)O[C@H]1C[C@@H](OC(C)=O)C(C)(C)[C@@H]2C[C@@H](OC(C)=O)[C@]3(C)[C@H](CC[C@@]4(C)[C@H](c5ccoc5)C[C@H]5O[C@@]534)[C@@]12C` stands “inactive”; under `Cc1ccc(C[C@H]2CCCN2)cc1C`, “inactive”.
Under `COC(=O)[C@]1(Cc2ccccc2N=[N+]=[N-])N=C(c2ccc(OCCCO)cc2)O[C@@H]1c1ccccc1CN=[N+]=[N-]` stands “inactive”.
Under `Nc1nc(Cl)ncc1[N+](=O)[O-]` stands “inactive”; under `CC(=O)[O][Hg][c]1ccccc1`, “active”.
As for `C=C(C)c1cc2cc(C(C)=O)c(O)cc2o1`, the cytotoxicity call was “active”.
Under `Oc1ccccc1-c1ccccc1` stands “inactive”; under `CCn1cc(C(=O)[O-])c(=O)c2cc3c(cc21)OCO3.[K+]`, “inactive”; under `O=C(CCCN1CCC2(CC1)C(=O)N(Cc1cccc(F)c1)CN2c1ccccc1)c1ccc(F)cc1`, “active”.
Under `CNC(=O)Oc1ccc2c(c1)C1(C)CCN(C)C1N2C.O=S(=O)(O)O` (centres undefined) stands “active”; under `N#[N+]CC(=O)OC[C@H](N)C(=O)O`, “inactive”; under `CNC(C)(C)Cc1ccccc1.O=S(=O)(O)O`, “inactive”.
Under `CCC(C)C(=O)OC1CC2(C)C(c3ccoc3)OC(=O)CC23OC2(C)OC34C(OC(C)=O)C3(O)C(OC(=O)C5(C)OC5C)C5(C)CC3(O)C(C)(C5CC(=O)OC)C14O2` (centres undefined) stands “inactive”.
For `CO[C@@H]1[C@H](OC(=O)NC(=O)CCl)CC[C@]2(CO2)[C@H]1[C@@]1(C)O[C@@H]1CC=C(C)C`, the cytotoxicity call is “inactive”.
Under `COc1ccc2c3c([nH]c2c1)C(C)=NCC3` stands “inactive”; under `COC(=O)[C@]1(Cc2ccccc2CN=[N+]=[N-])N=C(c2ccc(OCCCO)cc2)O[C@@H]1c1ccccc1N=[N+]=[N-]`, “active”.
Under `Nc1ncnc2c1ncn2CCOCP(=O)(O)O` stands “inactive”.
Turning to `CN(CC[C@H](N)CC(=O)N[C@H]1C=C[C@@H](n2ccc(N)nc2=O)O[C@@H]1C(=O)O)C(=N)N`, the cytotoxicity call was “inactive”.
Under `C[N+]1(C)C2CC(OC(=O)C(CO)c3ccccc3)CC1C1OC12.[Br-]` (centres undefined) stands “inactive”; under `N/N=C(/N)NO`, “inactive”; under `O=C1C2CCN(CC2)C1(CO)CO`, “inactive”.
Under `CC[C@@H](C)C(=O)O[C@H]1[C@H](O)[C@H]2[C@@H](CN3C[C@@H](C)CC[C@@H]3[C@@]2(C)O)[C@H]2C[C@]34O[C@]5(O)[C@@H](OC(=O)[C@@](C)(O)[C@@H](C)O)CC[C@@]3(C)[C@@H]5[C@@H](OC(C)=O)[C@@H](OC(C)=O)[C@@H]4[C@@]21O` stands “active”.
Under `CCCCCCCCCCCCCC(=O)O[C@@H]1[C@@H](C)[C@@]2(O)[C@@H](C=C(CO)C[C@]3(O)C(=O)C(C)=C[C@@H]23)[C@@H]2C(C)(C)[C@]12OC(C)=O` stands “active”; under `O=C(NC[C@H]1CC[C@]2(CNCCOC2)O1)c1ccnnc1`, “inactive”.
As for `O=C1NC(=S)NC(=O)C1=Cc1ccccc1`, the cytotoxicity call is “inactive”.
Under `OCCN(CCO)CCO` stands “inactive”.
Under `CC(C)[C@@H](Br)C(=O)NC(N)=O` stands “inactive”.
Under `COC(=O)C[C@](O)(CCC(C)(C)O)C(=O)O[C@@H]1C(OC)=C[C@]23CCCN2CCc2cc4c(cc2[C@H]13)OCO4` stands “active”; under `Cc1ccc(OC(=O)N(C)C[C@H]2OCc3ccccc3-c3c(n(C)c4ccccc34)C(=O)N([C@H](C)CO)C[C@@H]2C)cc1`, “active”; under `CCN1C(=O)/C(=C/c2ccc[nH]2)C(=O)NC1=S`, “inactive”.
In the case of `N[C@@H](CO)Cc1ccccc1`, the cytotoxicity call is “inactive”.
Turning to `CN(C)C(=O)N[C@H]1CN[C@H]2CCCO[C@H]21`, the cytotoxicity call is “inactive”.
Under `[N-]=[N+]=NCc1ccccc1C[C@]1(C(=O)N2CCCCC2)N=C(c2ccc(OCCCO)cc2)O[C@H]1c1ccccc1N=[N+]=[N-]` stands “active”.
